Tgondii IFNg: blocks Toxoplasma gondii growth in the presence of IFN-gamma | Toxoplasma gondii growth in IFN-gamma-treated host cells; active compounds read low | activity change, negative = inhibition, % (test concentration not listed) | 69,000 tested, 3.8% active; in the data active = activity change below about -70%, passing the limit was not always enough;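 note: host cells are HeLa cells infected with Toxoplasma gondii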
An asterisk follows results filed as active; ! = a repeat was not active. This excerpt belongs to a sample that is enriched for hits.

SMILES	Tgondii IFNg
COc1cc(C(=O)N2CCc3c([nH]c4ccccc34)C2c2ccccc2)cc(OC)c1OC (configuration not stated)	177.2
COC(=O)c1cc(CN(C)Cc2nc(-c3cccnc3)no2)cs1	0.4
CC(=O)N1CCOC(Cc2cccc(C(F)(F)F)c2)C1 (configuration not stated)	-2.7
O=C(Nc1ccc(F)cc1Cl)c1c(O)c2cccnc2n(-c2ccc(F)cc2)c1=O	239.5
Cc1nc(OCC(=O)Nc2cc(Cl)ccc2C)c2ccccc2n1	-7.7
O=C(COc1ccc(-c2cnc3ccccc3n2)cc1)c1cccs1	-85.4*
O=C(Nc1ccc(F)cc1F)N1CC(c2ccncc2)C1	-1.5
CC(=O)N1CCC2(CC1)OC(=O)C(C)=C2C(=O)NCCCN1CCN(C2CCCCC2)CC1	101.7
O=C(NCCc1csc(-c2ccc(C(F)(F)F)cc2)n1)C(=O)Nc1ccc(Cl)cc1	39.2
Cc1nn(-c2ccc(F)cc2)c(C)c1Cn1ccnc1-c1cccnc1	-8.1
CCN1C(=O)CCc2cc(NS(=O)(=O)c3ccc(C)c(Cl)c3)ccc21	-83.2*
CCc1c(C)oc2cc3ccccc3c-2c1C	51.3
Cc1ccc(N=Nc2c(-c3ccccc3)[nH]n(C(N)=S)c2=O)cc1	-105.0*
COc1cccc(OC)c1C(=O)c1ccncc1	-23.8
O=C(Nc1ccncc1)Nc1ccc(-c2nc(N3CCOCC3)nc(N3C4CCC3COC4)n2)cc1	-74.0*
O=C(Nc1c(C(=O)NCc2cccnc2)[nH]c2ccccc12)c1ccc(Cl)cc1	-56.0
COc1ccc(C(=O)N2CCc3c([nH]c4ccccc34)C2c2cccnc2)cc1OC (configuration not stated)	70.0
Cc1cccc(NS(=O)(=O)c2cc3c4c(c2)CCN4C(=O)CC3)c1	-38.3
CCOc1ccc2nc(SCC(=O)c3ccc(F)cc3)sc2c1	-79.2*
CCc1noc(-c2cc(=O)n(CC(=O)Nc3ccccc3OC)c3ccccc23)n1	-68.7
CCN1c2cc(C)ccc2-n2cccc2C12CCN(C(=O)Nc1ccc(Cl)cc1)CC2	252.3
CCCc1cncnc1N1CCN(C2CCN(Cc3ccco3)CC2)CC1	-40.1
O=c1c(N=Nc2ccccc2)c(-c2ccccc2)[nH]n1-c1ccccc1	10.8
CCn1cnnc1CCNC(=O)C1CC2(CCNCC2)CN1 (configuration not stated)	4.0
CCCC(=O)N1CCC(Cc2ccc(-c3cccs3)cc2)(C(=O)NCC)C1 (configuration not stated)	1.8
SMILES	Tgondii IFNg
O=C1C2CCCCC2C(=O)N1c1ccc(OS(=O)(=O)c2ccccc2)cc1 (configuration not stated)	-26.0
CCc1ccc(NC(=O)N2CCC3(CC2)c2cccn2-c2ccc(C)cc2N3CC)cc1	-47.3
CCOc1ccc2nc(SCC(=O)Nc3nc4ccc(OC)cc4s3)sc2c1	35.5
O=C(NCc1nc(-c2ccccc2F)no1)c1cccs1	-2.5
COc1ccc(CC(=O)N2CCC3(CC2)Nc2ccccc2-n2cccc23)cc1OC	21.5
CCNC(=O)c1c2c(N3CCN(C)CC3)ncnc2n2ccccc12	35.1
CN1CCN(Cc2ccc(C#CC(C)(C)O)cc2)CC1C(=O)O (configuration not stated)	-30.0
CCCCCCCC(=O)Nc1nnc(Sc2ccnc3cc(Cl)ccc23)s1	-94.4*
CC(C)CC(=O)Nc1ccc2oc(-c3ccncc3)nc2c1	98.8
O=C(N1CCOCC1)N1CCc2ncnc(-c3ccc(F)cc3)c2CC1	0.7
FC(F)(F)Oc1cccc(Cn2cnnc2)c1	2.2
COCCN1CCO[C@@H]2CN(Cc3ccc4ccccc4n3)C[C@H]2C1	32.4
CSc1ccc(C2c3[nH]c4ccccc4c3CCN2C(=O)c2cccnc2)cc1 (configuration not stated)	468.1
CCOC(=O)c1sc(NC(=O)CSc2n[nH]c(-c3ccccn3)n2)c(C#N)c1C	-107.6*
CCc1cccc(C)c1NC(=O)Cn1c(=O)cc(C(=O)N2CCOCC2)c2ccccc21	6.5
CC(=O)c1cnc2cc(C(=O)N3CCC(O)(c4ccccc4C)CC3)nn2c1C	58.1
O=C(COc1ccccc1)N1CCc2c([nH]c3ccccc23)C1c1ccc(F)cc1 (configuration not stated)	-64.4
CCN(CC)Cc1cccc(C(=O)Nc2ccccc2CO)c1	4.2
CC1NCCn2c(COCc3ccccn3)cnc21 (configuration not stated)	-83.3*
O=C1CC(N2CCN(c3ncccn3)CC2)C(=O)N1c1ccccc1 (configuration not stated)	5.2
C[C@H]1CN([C@@H](C)CO)C(=O)c2cccc(NS(=O)(=O)c3ccc(F)cc3)c2O[C@H]1CN(C)Cc1ccc(Cl)c(Cl)c1	-78.4*
Cc1cccc(-c2nnc(-c3nc(NCc4ccc(N(C)C)cc4)c4ccccc4n3)o2)c1	5.8
CC(=O)[C@]1(O)Cc2c(O)c3c(c(O)c2[C@@H](O[C@H]2C[C@H](N)[C@H](O)[C@H](C)O2)C1)C(=O)c1ccccc1C3=O	-66.7
Cc1cnn(Cc2nc(-c3ccc(NC(=O)c4ccc(C)c(F)c4)cc3)oc2C)c1	-13.4
Cc1nn(C)c(N2CCOCC2)c1CN1CCN2CCNC(=O)C2C1 (configuration not stated)	4.2
SMILES	Tgondii IFNg
O=C(O)CCCN1CCC(O[C@@H](c2ccc(Cl)cc2)c2ccccn2)CC1	34.5
CC(=O)N1CCn2c(COCc3ccccn3)cnc2C1C (configuration not stated)	0.3
c1cc(-n2ccnc2)cc(-n2cnnc2)c1	34.7
NCC(c1cccc(F)c1)N1CCCCC1 (configuration not stated)	5.0
COc1ccc(-c2cccc3c(C(N)=O)cccc23)cn1	14.2
Cn1c(C(=O)Nc2ccccc2CN2CCCCCC2)cc(=O)n(C)c1=O	19.4
Cc1cc(C(=O)Nc2ccc3c(c2)C(=O)N(C)[C@@H]2CC[C@@H](CC(=O)NCc4ccc(-c5ccccc5)cc4)O[C@@H]2CO3)no1	-60.5
O=C(CCn1nnc2ccccc21)Nc1nnc(-c2ccc3c(c2)OCO3)s1	-103.0*
CC(C)(O)C(=O)N1CCC2(c3ccccc3)CN(Cc3cccnc3)CC2C1 (configuration not stated)	14.9
NC(=O)C(c1ccccc1)C1CCCC1 (configuration not stated)	10.1
O=C(N[C@H]1CCCNC1)c1cn(C/C=C/c2ccccc2)nn1	-6.0
Cc1nc(C)c(C(=O)N2CCC(c3cc(=O)[nH]c(N(C)C)n3)C2)s1 (configuration not stated)	-41.7
CC(C)(C)c1ccc(C(=O)N2NC(=Nc3ccccc3)SC2(C)C)cc1	-86.5*
Cc1cccc(NC(=O)Nc2ccc(C)c(Cl)c2)n1	-31.0
Cc1ccc(NC(=O)N(Cc2ccco2)Cc2cc3cc4c(cc3[nH]c2=O)OCCO4)cc1	-4.8
Cc1nnc(SCC(=O)N2CCc3c(cc(-c4cccc(Cl)c4)c(=O)n3CC3CC3)C2)o1	-50.3
CC(=O)Nc1ccc2nc(CN3CCCN(C(=O)C4CCC4)CC3)ccc2c1	7.0
CN(C)c1ccc(CN2CC3(CCN(S(=O)(=O)c4ccccc4)C3)C2)cc1	7.5
O=C(c1ccc2c(c1)OCO2)N1Cc2cnn(CCO)c2C1	3.9
CC(C)(C)C(=O)Nc1ccc(NC(=O)COc2cccnc2)cc1Cl	-36.0
Clc1ccc(C2C=C(c3ccccc3)Nc3ncnn32)cc1 (configuration not stated)	-85.4*
COCCN1C(=O)CCc2cc(NS(=O)(=O)c3ccc(C)c(F)c3)ccc21	-5.9
CCOC(CN1CCN(CC(C)C(=O)c2ccccc2)CC1)c1ccccc1 (configuration not stated)	-9.5
Cc1cccc(N2CCN(C(=O)c3ccc(-c4csc(C5CC5)n4)cc3)CC2)c1C	12.8
COc1cccc(C(=O)N2CCc3c([nH]c4ccccc34)C2c2ccc(SC)cc2)c1 (configuration not stated)	-63.0
Cc1ccccc1C(=O)N1C[C@@H]2CCN(CCN3CCCC3)C[C@H]2C1	-27.2
